# Laboratory results: PubChem BioAssay AID1159580 (chemical genetic matrix, 2015)
# Out of some 5,500 compounds screened, about 2,000 (36%) were called active. About 18% were inconclusive and are not listed. The list shows a part of the results. A number with no mark means an inactive call. Cut-off read from the data, not from the text of the source: active = normalized growth mostly below about 0.91 (no sharp cut-off); inconclusive = no clear call, values can overlap the other calls; inactive = mostly above about 0.92.
# Test: chemical genetic growth profiling, strain panel (AID 1159580);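 note: tested at 20 µM; growth read once vehicle control cultures reached saturation at 30 °C; 1 = growth at the plate median or of vehicle wells; lower values mean less growth of the strain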
# Conditions: S. cerevisiae deletion strains, growth OD
# [1] = locus YHR030C, strain SLT2, hits give low values
# [2] = locus YHR079C, strain IRE1, hits give low values
# [3] = locus YJL095W, strain BCK1, hits give low values
# [4] = locus YJR066W, strain TOR1, hits give low values
# [5] = locus YLR113W, strain HOG1, hits give low values
# [6] = locus YNL183C, strain NPR1, hits give low values
# [7] = locus YOR231W, strain MKK1, hits give low values
# [8] = locus YPL256C, strain CLN2, hits give low values
smiles,measurement,setting,value
O=C(SCc1c(Cl)cccc1Cl)c1ccc([N+](=O)[O-])o1,normalized growth,"locus YAR019C, strain CDC15, hits give low values",0.954
same,normalized growth,"locus YBL105C, strain PKC1, hits give low values",0.96
same,normalized growth,"locus YBR135W, strain CKS1, hits give low values",0.968
same,normalized growth,"locus YBR136W, strain MEC1, hits give low values",0.969
same,normalized growth,"locus YBR160W, strain CDC28, hits give low values",0.964
same,normalized growth,"locus YDL017W, strain CDC7, hits give low values",0.967
same,normalized growth,"locus YDL028C, strain MPS1, hits give low values",0.969
same,normalized growth,"locus YDL101C, strain DUN1, hits give low values",0.978
same,normalized growth,"locus YDL108W, strain KIN28, hits give low values",0.961
same,normalized growth,"locus YDL132W, strain cdc53, hits give low values",0.967
same,normalized growth,"locus YDL214C, strain PRR2, hits give low values",0.456 (active)
same,normalized growth,"locus YDR052C, strain DBF4, hits give low values",0.967
same,normalized growth,"locus YDR054C, strain cdc34, hits give low values",0.95
same,normalized growth,"locus YDR226W, strain ADK1, hits give low values",0.959
same,normalized growth,"locus YDR477W, strain SNF1, hits give low values",0.295 (active)
same,normalized growth,"locus YER123W, strain YCK3, hits give low values",0.422 (active)
same,normalized growth,"locus YER133W, strain GLC7, hits give low values",0.553 (active)
same,normalized growth,"locus YFL009W, strain cdc4, hits give low values",0.955
same,normalized growth,"locus YFL029C, strain CAK1, hits give low values",0.951
same,normalized growth,"locus YFR003C, strain YPI1, hits give low values",0.962
same,normalized growth,"locus YFR019W, strain FAB1, hits give low values",0.612 (active)
same,normalized growth,"locus YFR028C, strain CDC14, hits give low values",0.962
same,normalized growth,"locus YGR040W, strain KSS1, hits give low values",0.324 (active)
same,normalized growth,"locus YGR052W, strain FMP48, hits give low values",0.502 (active)
same,normalized growth,"locus YGR092W, strain DBF2, hits give low values",0.221 (active)
same,normalized growth,[1],0.179 (active)
same,normalized growth,[2],0.334 (active)
same,normalized growth,"locus YHR082C, strain KSP1, hits give low values",0.332 (active)
same,normalized growth,"locus YHR205W, strain SCH9, hits give low values",0.0602 (active)
same,normalized growth,"locus YIL147C, strain SLN1, hits give low values",0.972
same,normalized growth,[3],0.624
same,normalized growth,"locus YJL128C, strain PBS2, hits give low values",0.868
same,normalized growth,"locus YJL157C, strain FAR1, hits give low values",0.477 (active)
same,normalized growth,"locus YJR016C, strain ILV3, hits give low values",0.965
same,normalized growth,"locus YJR066W, strain TOR1 (second series), hits give low values",0.351 (active)
same,normalized growth,[4],0.425 (active)
same,normalized growth,"locus YKL048C, strain ELM1, hits give low values",0.65 (active)
same,normalized growth,"locus YKL067W, strain YNK1, hits give low values",0.652 (active)
same,normalized growth,"locus YKL101W, strain HSL1, hits give low values",0.571 (active)
same,normalized growth,"locus YKL193C, strain SDS22, hits give low values",0.954
same,normalized growth,"locus YKL203C, strain TOR2, hits give low values",0.438 (active)
same,normalized growth,[5],0.4 (active)
same,normalized growth,"locus YLR133W, strain CKI1, hits give low values",0.499 (active)
same,normalized growth,"locus YLR403W, strain SFP1, hits give low values",0.201 (active)
same,normalized growth,"locus YML070W, strain DAK1, hits give low values",0.547 (active)
same,normalized growth,"locus YMR001C, strain CDC5, hits give low values",0.942
same,normalized growth,"locus YMR205C, strain PFK2 (second series), hits give low values",0.677 (active)
same,normalized growth,"locus YMR277W, strain FCP1, hits give low values",0.968
same,normalized growth,"locus YNL006W, strain LST8, hits give low values",0.976
same,normalized growth,"locus YNL020C, strain ARK1, hits give low values",0.48 (active)
same,normalized growth,"locus YNL161W, strain CBK1, hits give low values",0.965
same,normalized growth,[6],0.438 (active)
same,normalized growth,"locus YNL207W, strain RIO2, hits give low values",0.947
same,normalized growth,"locus YNL222W, strain SSU72, hits give low values",0.971
same,normalized growth,"locus YNL307C, strain MCK1 (second series), hits give low values",0.247 (active)
same,normalized growth,"locus YOL078W, strain AVO1, hits give low values",0.963
same,normalized growth,"locus YOL136C, strain PFK27, hits give low values",0.406 (active)
same,normalized growth,"locus YOR061W, strain CKA2, hits give low values",0.633 (active)
same,normalized growth,"locus YOR119C, strain RIO1, hits give low values",0.445 (active)
same,normalized growth,[7],0.578 (active)
same,normalized growth,"locus YOR329C, strain SCD5, hits give low values",0.964
same,normalized growth,"locus YPL031C, strain PHO85, hits give low values",0.396 (active)
same,normalized growth,"locus YPL153C, strain RAD53, hits give low values",0.614 (active)
same,normalized growth,"locus YPL204W, strain HRR25, hits give low values",0.371 (active)
same,normalized growth,"locus YPL209C, strain IPL1, hits give low values",0.976
same,normalized growth,[8],0.232 (active)
same,normalized growth,"locus YPR025C, strain CCL1, hits give low values",0.959
same,normalized growth,"locus YPR106W, strain ISR1, hits give low values",0.985
same,normalized growth,"locus YPR111W, strain DBF20, hits give low values",0.978
same,normalized growth,"strain NNK1, hits give low values",0.959
same,normalized growth,"strain TSCII, hits give low values",0.939
O=C(N/N=C\c1ccc([N+](=O)[O-])o1)c1ccc(O)cc1,normalized growth,[1],0.924
same,normalized growth,[2],0.936
same,normalized growth,[3],0.907
same,normalized growth,[4],0.883
same,normalized growth,[5],0.872
same,normalized growth,[6],0.869
same,normalized growth,[7],0.91
same,normalized growth,[8],0.956
